# Data reported in publication PMC11006913.
# Positions count from the first letter of the chain named.
# Legend:
# Test in all cases: PBM; 200 nM protein, PBS
# Settings in all cases: dsDNA, one strand shown
# VENTX [1] = molecular target: T1, VENTX (Homo sapiens, UniProt O95231 78-163, R121Q)
# T1 sequence: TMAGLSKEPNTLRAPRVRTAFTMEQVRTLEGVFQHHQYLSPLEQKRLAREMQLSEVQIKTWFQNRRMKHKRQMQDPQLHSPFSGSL
# VENTX [2] = molecular target: T2, VENTX (Homo sapiens, UniProt O95231 78-163)
# T2 sequence: T1 sequence with Q44R
# HOXB9 [3] = molecular target: HOXB9 (Homo sapiens, UniProt P17482 171-250, T197M)
# HOXA7 [4] = molecular target: HOXA7 (Homo sapiens, UniProt P31268 116-202)
# VENTX [5] = molecular target: T3, VENTX (Homo sapiens, UniProt O95231 78-163, Y115F)
# T3 sequence: T1 sequence with Y38F, Q44R
# HOXB9 [6] = molecular target: HOXB9 (Homo sapiens, UniProt P17482 171-250)
# MSX2 [7] = molecular target: MSX2 (Homo sapiens, UniProt P35548 130-214, R199I)
# MSX2 [8] = molecular target: MSX2 (Homo sapiens, UniProt P35548 130-214)
# PROP1 [9] = molecular target: PROP1 (Homo sapiens, UniProt O75360 56-141)
# PROP1 [10] = molecular target: PROP1 (Homo sapiens, UniProt O75360 56-141, R99H)
# HOXB9 [11] = molecular target: HOXB9 (Homo sapiens, UniProt P17482 171-250, R186Q)
# PROP1 [12] = molecular target: PROP1 (Homo sapiens, UniProt O75360 56-141, F88S)
# MSX2 [13] = molecular target: MSX2 (Homo sapiens, UniProt P35548 130-214, F161Y)
# HOXA7 [14] = molecular target: HOXA7 (Homo sapiens, UniProt P31268 116-202, W177C)
# HOXC9 [15] = molecular target: HOXC9 (Homo sapiens, UniProt P31274 178-260, K195R)
# HOXB6 [16] = molecular target: HOXB6 (Homo sapiens, UniProt P17509 132-218, K202E)
# HOXC9 [17] = molecular target: HOXC9 (Homo sapiens, UniProt P31274 178-260)
# HOXC9 [18] = molecular target: HOXC9 (Homo sapiens, UniProt P31274 178-260, R193K)
# VAX1 [19] = molecular target: VAX1 (Homo sapiens, UniProt Q5SQQ9 86-172)
# HOXC9 [20] = molecular target: HOXC9 (Homo sapiens, UniProt P31274 178-260, R222W)
# VAX1 [21] = molecular target: VAX1 (Homo sapiens, UniProt Q5SQQ9 86-172, T142I)
# VAX1 [22] = molecular target: VAX1 (Homo sapiens, UniProt Q5SQQ9 86-172, K157R)
# HOXB6 [23] = molecular target: HOXB6 (Homo sapiens, UniProt P17509 132-218)
# PAX4 [24] = molecular target: T4, PAX4 (Homo sapiens, UniProt O43316 9-242, R200K)
# T4 sequence: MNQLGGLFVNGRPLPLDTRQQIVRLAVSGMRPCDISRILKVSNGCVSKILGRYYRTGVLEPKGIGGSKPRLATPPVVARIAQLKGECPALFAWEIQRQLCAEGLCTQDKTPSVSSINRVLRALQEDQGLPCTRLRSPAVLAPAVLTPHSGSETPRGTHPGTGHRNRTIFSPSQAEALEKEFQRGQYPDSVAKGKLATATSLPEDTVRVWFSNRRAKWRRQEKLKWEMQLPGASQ
# PRRX1 [25] = molecular target: PRRX1 (Homo sapiens, UniProt P54821 80-166, F113S)
# PAX4 [26] = molecular target: T5, PAX4 (Homo sapiens, UniProt O43316 9-242)
# T5 sequence: T4 sequence with K192R
# ALX1 [27] = molecular target: ALX1 (Homo sapiens, UniProt Q15699 118-204, L144V)
# ALX3 [28] = molecular target: ALX3 (Homo sapiens, UniProt O95076 139-225, N203Q)
# PAX4 [29] = molecular target: T6, PAX4 (Homo sapiens, UniProt O43316 9-242, R200Q)
# T6 sequence: T4 sequence with K192Q
# ALX1 [30] = molecular target: ALX1 (Homo sapiens, UniProt Q15699 118-204, L144R)
# PAX4 [31] = molecular target: T7, PAX4 (Homo sapiens, UniProt O43316 9-242, F177V)
# T7 sequence: T4 sequence with F169V, K192R
# ALX3 [32] = molecular target: ALX3 (Homo sapiens, UniProt O95076 139-225)
# PAX4 [33] = molecular target: T8, PAX4 (Homo sapiens, UniProt O43316 9-242, F177Y)
# T8 sequence: T4 sequence with F169Y, K192R
# ALX3 [34] = molecular target: ALX3 (Homo sapiens, UniProt O95076 139-225, L168Q)
# ALX3 [35] = molecular target: ALX3 (Homo sapiens, UniProt O95076 139-225, L168V)
# PAX4 [36] = molecular target: T9, PAX4 (Homo sapiens, UniProt O43316 9-242, R227W)
# T9 sequence: T4 sequence with K192R, R219W
# ALX1 [37] = molecular target: ALX1 (Homo sapiens, UniProt Q15699 118-204)
# ALX3 [38] = molecular target: ALX3 (Homo sapiens, UniProt O95076 139-225, N203S)
# PRRX1 [39] = molecular target: PRRX1 (Homo sapiens, UniProt P54821 80-166)
# PRRX1 (Homo sapiens, UniProt P54821 80-166), sequence (P54821 80-166): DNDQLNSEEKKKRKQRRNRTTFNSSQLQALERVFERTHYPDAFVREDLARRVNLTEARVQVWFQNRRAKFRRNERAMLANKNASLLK
# HOXB9 (Homo sapiens, UniProt P17482 171-250, R186Q), sequence (P17482 171-250 R186Q): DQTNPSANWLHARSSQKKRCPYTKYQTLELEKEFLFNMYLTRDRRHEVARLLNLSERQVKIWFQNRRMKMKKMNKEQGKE
# HOXB9 (Homo sapiens, UniProt P17482 171-250), sequence (P17482 171-250): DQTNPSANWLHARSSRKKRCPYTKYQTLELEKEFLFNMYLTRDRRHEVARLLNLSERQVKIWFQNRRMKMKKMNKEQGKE
# HOXB9 (Homo sapiens, UniProt P17482 171-250, T197M), sequence (P17482 171-250 T197M): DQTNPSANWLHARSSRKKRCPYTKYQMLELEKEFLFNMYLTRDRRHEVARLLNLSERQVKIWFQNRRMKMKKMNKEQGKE
# HOXC9 (Homo sapiens, UniProt P31274 178-260, R222W), sequence (P31274 178-260 R222W): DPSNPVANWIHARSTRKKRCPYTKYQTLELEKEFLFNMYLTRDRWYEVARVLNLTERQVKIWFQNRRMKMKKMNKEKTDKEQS
# PRRX1 (Homo sapiens, UniProt P54821 80-166, F113S), sequence (P54821 80-166 F113S): as the sequence (P54821 80-166) above, with F34S counted along it
# ALX1 (Homo sapiens, UniProt Q15699 118-204), sequence (Q15699 118-204): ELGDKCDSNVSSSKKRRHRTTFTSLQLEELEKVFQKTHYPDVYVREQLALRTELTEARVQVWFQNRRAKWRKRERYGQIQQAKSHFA
# ALX3 (Homo sapiens, UniProt O95076 139-225, N203Q), sequence (O95076 139-225 N203Q): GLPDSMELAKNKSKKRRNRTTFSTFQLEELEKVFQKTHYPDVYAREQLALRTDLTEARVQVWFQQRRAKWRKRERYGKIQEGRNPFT
# MSX2 (Homo sapiens, UniProt P35548 130-214), sequence (P35548 130-214): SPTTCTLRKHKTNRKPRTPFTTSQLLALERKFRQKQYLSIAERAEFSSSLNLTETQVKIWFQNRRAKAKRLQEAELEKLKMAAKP
# PROP1 (Homo sapiens, UniProt O75360 56-141, F88S), sequence (O75360 56-141 F88S): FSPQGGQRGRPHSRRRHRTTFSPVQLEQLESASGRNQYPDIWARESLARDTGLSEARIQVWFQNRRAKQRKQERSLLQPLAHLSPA
# VAX1 (Homo sapiens, UniProt Q5SQQ9 86-172, K157R), sequence (Q5SQQ9 86-172 K157R): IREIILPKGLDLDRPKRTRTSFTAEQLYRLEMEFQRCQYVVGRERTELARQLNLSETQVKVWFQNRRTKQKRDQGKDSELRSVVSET
# ALX3 (Homo sapiens, UniProt O95076 139-225, L168Q), sequence (O95076 139-225 L168Q): as the sequence (O95076 139-225 N203Q) above, with L30Q, Q65N counted along it
# HOXC9 (Homo sapiens, UniProt P31274 178-260, K195R), sequence (P31274 178-260 K195R): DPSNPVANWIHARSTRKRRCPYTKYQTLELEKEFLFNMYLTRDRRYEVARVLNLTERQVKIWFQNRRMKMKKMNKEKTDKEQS
# ALX3 (Homo sapiens, UniProt O95076 139-225, L168V), sequence (O95076 139-225 L168V): as the sequence (O95076 139-225 N203Q) above, with L30V, Q65N counted along it
# MSX2 (Homo sapiens, UniProt P35548 130-214, R199I), sequence (P35548 130-214 R199I): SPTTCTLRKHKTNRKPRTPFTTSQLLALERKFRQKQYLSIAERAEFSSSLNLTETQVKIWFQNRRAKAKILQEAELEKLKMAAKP
# MSX2 (Homo sapiens, UniProt P35548 130-214, F161Y), sequence (P35548 130-214 F161Y): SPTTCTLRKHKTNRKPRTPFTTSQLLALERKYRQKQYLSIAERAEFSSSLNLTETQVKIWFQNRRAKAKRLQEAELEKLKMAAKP
# ALX3 (Homo sapiens, UniProt O95076 139-225), sequence (O95076 139-225): as the sequence (O95076 139-225 N203Q) above, with Q65N counted along it
# PROP1 (Homo sapiens, UniProt O75360 56-141, R99H), sequence (O75360 56-141 R99H): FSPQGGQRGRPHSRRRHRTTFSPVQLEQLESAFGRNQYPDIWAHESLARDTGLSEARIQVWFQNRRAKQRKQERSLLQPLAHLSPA
# VAX1 (Homo sapiens, UniProt Q5SQQ9 86-172), sequence (Q5SQQ9 86-172): as the sequence (Q5SQQ9 86-172 K157R) above, with R72K counted along it
# HOXA7 (Homo sapiens, UniProt P31268 116-202, W177C), sequence (P31268 116-202 W177C): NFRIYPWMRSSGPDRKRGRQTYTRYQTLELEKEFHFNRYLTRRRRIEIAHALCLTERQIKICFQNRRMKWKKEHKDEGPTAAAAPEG
# HOXB6 (Homo sapiens, UniProt P17509 132-218, K202E), sequence (P17509 132-218 K202E): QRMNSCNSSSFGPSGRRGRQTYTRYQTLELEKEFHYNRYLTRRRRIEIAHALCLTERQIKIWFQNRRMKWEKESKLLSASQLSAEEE
# ALX1 (Homo sapiens, UniProt Q15699 118-204, L144V), sequence (Q15699 118-204 L144V): as the sequence (Q15699 118-204) above, with L27V counted along it
# PROP1 (Homo sapiens, UniProt O75360 56-141), sequence (O75360 56-141): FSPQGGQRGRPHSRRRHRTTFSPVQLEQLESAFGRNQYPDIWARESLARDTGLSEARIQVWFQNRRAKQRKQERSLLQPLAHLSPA
# ALX1 (Homo sapiens, UniProt Q15699 118-204, L144R), sequence (Q15699 118-204 L144R): as the sequence (Q15699 118-204) above, with L27R counted along it
# VAX1 (Homo sapiens, UniProt Q5SQQ9 86-172, T142I), sequence (Q5SQQ9 86-172 T142I): as the sequence (Q5SQQ9 86-172 K157R) above, with T57I, R72K counted along it
# HOXC9 (Homo sapiens, UniProt P31274 178-260, R193K), sequence (P31274 178-260 R193K): as the sequence (P31274 178-260 R222W) above, with R16K, W45R counted along it
# HOXA7 (Homo sapiens, UniProt P31268 116-202), sequence (P31268 116-202): as the sequence (P31268 116-202 W177C) above, with C62W counted along it
# ALX3 (Homo sapiens, UniProt O95076 139-225, N203S), sequence (O95076 139-225 N203S): as the sequence (O95076 139-225 N203Q) above, with Q65S counted along it
# HOXB6 (Homo sapiens, UniProt P17509 132-218), sequence (P17509 132-218): as the sequence (P17509 132-218 K202E) above, with E71K counted along it
# HOXC9 (Homo sapiens, UniProt P31274 178-260), sequence (P31274 178-260): as the sequence (P31274 178-260 R222W) above, with W45R counted along it
sequence,measurement,setting,value
TAATGTGA,binding signal,VENTX [1],"10.5 upbm affinity estimate (log intensity, higher = more binding, comparable within an allelic series)"
AAATCTAC,binding signal,VENTX [1],"9.32 upbm affinity estimate (log intensity, higher = more binding, comparable within an allelic series)"
same,binding signal,VENTX [2],"9.65 upbm affinity estimate (log intensity, higher = more binding, comparable within an allelic series)"
CCCGGACG,binding signal,VENTX [1],"7.96 upbm affinity estimate (log intensity, higher = more binding, comparable within an allelic series)"
same,binding signal,HOXB9 [3],"8.39 upbm affinity estimate (log intensity, higher = more binding, comparable within an allelic series)"
same,binding signal,VENTX [2],"7.88 upbm affinity estimate (log intensity, higher = more binding, comparable within an allelic series)"
same,binding signal,HOXA7 [4],"8.42 upbm affinity estimate (log intensity, higher = more binding, comparable within an allelic series)"
same,binding signal,VENTX [5],"8.04 upbm affinity estimate (log intensity, higher = more binding, comparable within an allelic series)"
same,binding signal,HOXB9 [6],"8.49 upbm affinity estimate (log intensity, higher = more binding, comparable within an allelic series)"
same,binding signal,MSX2 [7],"9.41 upbm affinity estimate (log intensity, higher = more binding, comparable within an allelic series)"
same,binding signal,MSX2 [8],"9.27 upbm affinity estimate (log intensity, higher = more binding, comparable within an allelic series)"
same,binding signal,PROP1 [9],"6.37 upbm affinity estimate (log intensity, higher = more binding, comparable within an allelic series)"
same,binding signal,PROP1 [10],"6.67 upbm affinity estimate (log intensity, higher = more binding, comparable within an allelic series)"
same,binding signal,HOXB9 [11],"8.54 upbm affinity estimate (log intensity, higher = more binding, comparable within an allelic series)"
same,binding signal,PROP1 [12],"6.37 upbm affinity estimate (log intensity, higher = more binding, comparable within an allelic series)"
same,binding signal,MSX2 [13],"9.4 upbm affinity estimate (log intensity, higher = more binding, comparable within an allelic series)"
same,binding signal,HOXA7 [14],"8.37 upbm affinity estimate (log intensity, higher = more binding, comparable within an allelic series)"
GGGGTACC,binding signal,VENTX [1],"8.08 upbm affinity estimate (log intensity, higher = more binding, comparable within an allelic series)"
same,binding signal,HOXC9 [15],"9.78 upbm affinity estimate (log intensity, higher = more binding, comparable within an allelic series)"
same,binding signal,VENTX [2],"8.11 upbm affinity estimate (log intensity, higher = more binding, comparable within an allelic series)"
same,binding signal,VENTX [5],"7.99 upbm affinity estimate (log intensity, higher = more binding, comparable within an allelic series)"
same,binding signal,HOXB6 [16],"9.07 upbm affinity estimate (log intensity, higher = more binding, comparable within an allelic series)"
same,binding signal,HOXC9 [17],"9.67 upbm affinity estimate (log intensity, higher = more binding, comparable within an allelic series)"
same,binding signal,HOXC9 [18],"9.47 upbm affinity estimate (log intensity, higher = more binding, comparable within an allelic series)"
same,binding signal,VAX1 [19],"7.1 upbm affinity estimate (log intensity, higher = more binding, comparable within an allelic series)"
same,binding signal,HOXC9 [20],"9.69 upbm affinity estimate (log intensity, higher = more binding, comparable within an allelic series)"
same,binding signal,VAX1 [21],"7.26 upbm affinity estimate (log intensity, higher = more binding, comparable within an allelic series)"
same,binding signal,VAX1 [22],"7.1 upbm affinity estimate (log intensity, higher = more binding, comparable within an allelic series)"
same,binding signal,HOXB6 [23],"9.04 upbm affinity estimate (log intensity, higher = more binding, comparable within an allelic series)"
GCCGCAGC,binding signal,VENTX [1],"8.08 upbm affinity estimate (log intensity, higher = more binding, comparable within an allelic series)"
same,binding signal,HOXB9 [3],"8.46 upbm affinity estimate (log intensity, higher = more binding, comparable within an allelic series)"
same,binding signal,VENTX [2],"8.11 upbm affinity estimate (log intensity, higher = more binding, comparable within an allelic series)"
same,binding signal,PAX4 [24],"9.27 upbm affinity estimate (log intensity, higher = more binding, comparable within an allelic series)"
same,binding signal,PRRX1 [25],"9.25 upbm affinity estimate (log intensity, higher = more binding, comparable within an allelic series)"
same,binding signal,VENTX [5],"8.14 upbm affinity estimate (log intensity, higher = more binding, comparable within an allelic series)"
same,binding signal,PAX4 [26],"9.2 upbm affinity estimate (log intensity, higher = more binding, comparable within an allelic series)"
same,binding signal,HOXB9 [6],"8.33 upbm affinity estimate (log intensity, higher = more binding, comparable within an allelic series)"
same,binding signal,ALX1 [27],"6.7 upbm affinity estimate (log intensity, higher = more binding, comparable within an allelic series)"
same,binding signal,ALX3 [28],"7.73 upbm affinity estimate (log intensity, higher = more binding, comparable within an allelic series)"
same,binding signal,PAX4 [29],"9.23 upbm affinity estimate (log intensity, higher = more binding, comparable within an allelic series)"
same,binding signal,ALX1 [30],"6.73 upbm affinity estimate (log intensity, higher = more binding, comparable within an allelic series)"
same,binding signal,PAX4 [31],"9.18 upbm affinity estimate (log intensity, higher = more binding, comparable within an allelic series)"
same,binding signal,ALX3 [32],"7.89 upbm affinity estimate (log intensity, higher = more binding, comparable within an allelic series)"
same,binding signal,PAX4 [33],"9.21 upbm affinity estimate (log intensity, higher = more binding, comparable within an allelic series)"
same,binding signal,ALX3 [34],"7.75 upbm affinity estimate (log intensity, higher = more binding, comparable within an allelic series)"
same,binding signal,HOXB9 [11],"8.46 upbm affinity estimate (log intensity, higher = more binding, comparable within an allelic series)"
same,binding signal,ALX3 [35],"7.74 upbm affinity estimate (log intensity, higher = more binding, comparable within an allelic series)"
same,binding signal,PAX4 [36],"9.18 upbm affinity estimate (log intensity, higher = more binding, comparable within an allelic series)"
same,binding signal,ALX1 [37],"6.7 upbm affinity estimate (log intensity, higher = more binding, comparable within an allelic series)"
same,binding signal,ALX3 [38],"7.75 upbm affinity estimate (log intensity, higher = more binding, comparable within an allelic series)"
same,binding signal,PRRX1 [39],"9.47 upbm affinity estimate (log intensity, higher = more binding, comparable within an allelic series)"
